Results filed as inconclusive are left out. Activity calls are given as the source filed them. Calls come from the whole dose curve; as a rule, active = well fitted cell-killing curve with a large enough effect; inconclusive = small, poorly fitted or top-dose-only effect, or effect the other way; inactive = no such curve, though single readings can be large or run the other way.
Test: Quantitative High-Throughput drug screen in 47 multiple myeloma cell lines against the NCATS MIPE library collection: ARD_JJKsccE7 cell viability assay (AID 1918929)
Conditions: ARD myeloma cell line viability, CellTiter-Glo, 48 h; series mostly up to 45.8 µM
Procedure, shortened: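 Luminescent ATP measurement with CellTiter-Glo gives viability, scaled between DMSO-only wells (100%) and media-only wells (0%). Cells, 500 per well, faced library compounds for 48 hours at 37C.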
Potency is the fitted concentration of half-maximal effect.

Compound	Potency
COc1ccc(C(=O)CC(=O)c2ccc(C(C)(C)C)cc2)cc1	18.7 µM (active)
CCN1CCCC1CNC(=O)c1cc(S(N)(=O)=O)ccc1OC (stereo unspecified)	inactive
Oc1c(Cl)cc(Cl)c2cccnc12	18.7 µM (active)
COc1cc2ncnc(Nc3cccc(Cl)c3)c2cc1OC	23.5 µM (active)
Cc1oc(=O)oc1CN1CCN(c2cc3c(cc2F)c(=O)c(C(=O)O)c2n3C(C)S2)CC1 (stereo unspecified)	inactive
O=c1cc(O)c(Cl)c[nH]1	7.43 µM (active)
CCc1c2c(nc3ccc(OC(=O)N4CCC(N5CCCCC5)CC4)cc13)-c1cc3c(c(=O)n1C2)COC(=O)[C@]3(O)CC	0.0105 µM (active)
O=C(O)C1CCCN(CCC=C(c2ccccc2)c2ccccc2)C1 (stereo unspecified)	inactive
COc1ccc2cc3[n+](cc2c1OC)CCc1cc2c(cc1-3)OCO2	5.9 µM (active)
CN(C)CCc1c[nH]c2ccc(C[C@H]3COC(=O)N3)cc12	inactive
COC(=O)Nc1nc2ccc(Sc3ccccc3)cc2[nH]1	1.32 µM (active)
CC(C)(C)NC(=O)[C@H]1CC[C@H]2[C@@H]3CC[C@H]4NC(=O)C=C[C@]4(C)[C@H]3CC[C@]12C	20.9 µM (active)
CO[C@@]12[C@H](COC(N)=O)C3=C(C(=O)C(C)=C(N)C3=O)N1C[C@@H]1N[C@@H]12	inactive
CNC1CCCN(c2c(F)cc3c(=O)c(C(=O)O)cn(C4CC4)c3c2OC)C1 (stereo unspecified)	inactive
Nc1nc(N)c2nc(CNc3ccc(C(=O)NC(CCC(=O)O)C(=O)O)cc3)cnc2n1 (stereo unspecified)	0.0118 µM (active)
CC[C@H](NC(C)C)[C@H](O)c1ccc(O)c2[nH]c(=O)ccc12	inactive
